# MCF10A rereplic = DNA re-replication induction in MCF 10a cells; MCF 10A DNA re-replication, Hoechst nuclear intensity, 48 h; Potency, µM (series often up to 46.1 µM), for inactives: at the highest dose activity, positive = re-replication, usual class: activators; actives 2.9% (n = 350,000); AID 624296; note: % of control where 0% means no effect; nearly all actives have a fitted effect of over 50% in size
# KB-3-1 cytotox = kills parental KB-3-1 adenocarcinoma cells. Potency, µM (series often up to 46.1 µM), most hits filed as cytotoxic. AID 1347075. actives 1.4% (n = 400,000). KB-3-1 viability, CellTiter-Glo ATP luminescence, 72 h; note: % is set by controls: 0 for no effect and ±100 for the full control effect; nearly all actives have a fitted effect of over 60% in size
#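 KB-3-1 cells, DMEM (no phenol red) + 10% FBS; compound by pin transfer, 72 h, 37 °C. Readout: CellTiter-Glo luminescence after 10 min. Data normalized, curve-fitted.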
# HT1080 IDH1KD tx = toxicity to HT-1080 IDH1 knockdown cells (counter line); HT-1080 IDH1 knockdown viability, ATP luminescence, 48 h; Potency, µM (titrated, usually from 46.1 µM), for inactives: at the highest dose activity, negative = toxicity, usual class: cytotoxic; actives 2% (n = 360,000); AID 686971;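 note: 0% = DMSO wells and -100% = cell-free medium wells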
#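 HT-1080-IDH1KD cells (IDH1 knocked down), 750/well in RPMI with 5% FBS, treated with compound 48 h at 37 degrees C. Viability by CellTiter-Glo luminescence, normalised to DMSO and no-cell wells; concentration-response curves classed.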
# HT1080-NT tox = kills 2HG-producing HT-1080-NT fibrosarcoma cells; HT-1080-NT fibrosarcoma viability, CellTiter-Glo ATP luminescence, 48 h; Potency, µM (doses to about 46.1 µM), for inactives: at the top dose activity, negative = less viability, most hits filed as cytotoxic; actives 1.6% (n = 360,000);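 note: NT is the 2HG producing partner of a matched IDH1 knockdown line; 0% = DMSO-treated cells and -100% = media-only wells without cells; nearly all actives have a fitted effect of over 55% in size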
#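 Viability of the 2HG-overproducing fibrosarcoma line after 48 hours of compound exposure at 37 degrees C was determined by luminescence with CellTiter-Glo, and concentration-effect curves were then fitted and categorized.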
# SW480 rerep = DNA re-replication induction in SW480 cells; SW480 DNA re-replication, Hoechst DNA content imaging, 48 h; Potency, µM (top dose mostly 46.1 µM), inactives show at the top dose re-replication activation, most hits filed as activators; actives 1.8% (n = 340,000); note: % of control where 0% means no effect; nearly all actives have a fitted effect of over 55% in size
#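 Readout is total intensity of Hoechst-stained nuclei, excited at 405 nm and collected at 500-530 nm. Compound treatment lasted 48 hr at 37 C in 5% CO2 before staining.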
# KB-V1 cytotox = KB-V1 MDR subline cytotoxicity | actives 3.4% (n = 400,000) | Potency, µM (highest dose often 46.1 µM), most hits filed as cytotoxic | KB-V1 MDR cells viability, CellTiter-Glo, 72 h; note: % is set by controls: 0 for no effect and ±100 for the full control effect; nearly all actives have a fitted effect of over 60% in size
#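 qHTS viability screen in drug-selected KB-V1 MDR cells: 72 h compound treatment at 37 degrees C, ATP luminescence end point.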
# An asterisk follows results filed as active; i = inactive; ? = inconclusive; . = no result shown; [ ] = another dose, or the depositor's remark. Only some compounds are listed: those with a hit (about 8% of all), similar ones and a draw of the others. Calls come from the whole dose curve; as a rule, active = well fitted curve in the direction sought with a large enough effect; inconclusive = small, poorly fitted or top-dose-only effect, or another doubt; inactive = no such curve, though single readings can be large; an effect the other way counts as inactive or inconclusive. Potency is the fitted concentration of half-maximal effect.
SMILES,MCF10A rereplic,KB-3-1 cytotox,HT1080 IDH1KD tx,HT1080-NT tox,SW480 rerep,KB-V1 cytotox
CCOC(=O)c1ccc(NC(=O)CCc2nc(-c3cccc(C)c3)no2)cc1,?,?,-21%,-13%,12%,21µM*
Cc1ccc(-c2nn(-c3ccccc3)cc2C=C2C(=O)CC(C)(C)CC2=O)cc1,?,?,?,-29%,-8%[9.22 µM],18µM*
CC(C)C[C@H]1CN([C@@H](CC(C)C)CN2CCCC2CN2C(=S)NC[C@@H]2Cc2ccccc2)C(=S)N1CC1CCCCC1 (some centres undefined),.,i,16µM*,-29%,.,?
CCCn1c2ccccc2c2cnn(CC(=O)N(CCCOC(C)C)Cc3ccco3)c(=O)c21,.,i,.,.,.,?
O=C(CSc1nnc2scc(-c3ccc(Cl)cc3)n12)Nc1ccc(F)cc1,.,i,.,.,.,i
CCC(=O)Nc1ccc(N2CCCCC2)c(C(=O)Nc2ccccc2C)c1,3%,i,0%,7%,-6%,12µM*
COc1ccc(S(=O)(=O)N2CCC(C(=O)NCCC(=O)Nc3cccc(Cl)c3)CC2)cc1,21µM*,i,-13%,-4%,?,i
N=c1n(CCN2CCCCC2)c2ccccc2n1CC(O)c1cccc(Br)c1 (centres undefined),?,?,?,23µM*,?,?
Cc1ccc(C(=O)c2cn(Cc3ccc(F)cc3)c3nc(C)ccc3c2=O)cc1,.,i,.,.,.,i
Cc1ccc(OCC(=O)N(Cc2ccc(N(C)C)cc2)C2CCS(=O)(=O)C2)cc1 (centres undefined),-1%,i,11%,-1%,7%,i
Cc1nc(Nc2nc(CSc3nc4ccccc4[nH]3)cc(=O)[nH]2)nc2ccccc12,12µM*,?,4.6µM*,4.1µM*,?,i
C/C(=N\NC(=O)CNC(=O)c1cccs1)c1ccc(Cl)c(Cl)c1,?,i,?,?,3.7µM*,i
O=C(NCCOCCO)C(=O)Nc1c2c(nn1-c1ccc(F)cc1)CSC2,.,i,.,.,.,i
CC(=O)N1c2ccc(S(=O)(=O)N3CCCCCC3)cc2CC1C(=O)NCc1cccc(C)c1 (centres undefined),.,i,.,.,.,i
COc1cc2c(c(OC)c1OC)-c1ccc(NC(=O)c3ccc(F)cc3)c(=O)cc1[C@@H](NC(C)=O)CC2,3.3µM*,?,?,?,?,i
CCCC(=O)NCC(c1ccc2c(c1)OCO2)N1CCN(c2ccccc2)CC1 (centres undefined),.,i,.,.,.,i
COc1ccc(-c2cc(-c3ccccc3)nc3c2COc2ccc(F)cc2-3)cc1,.,i,.,.,.,i
CN(C)CCSc1nc(O)c(-c2ccccc2)c(=O)n1-c1ccccc1,-2%,i,8%,3%,-10%,i
CC1CCCC(NC(=S)NC(=O)c2ccccc2Br)C1C (centres undefined),?,26µM*,4%,0%,?,16µM*
Cn1c2ccccc2c(=O)c2c(=O)n(C3CCCCC3)c(-c3cccs3)nc21,?,?,-12%,2%,1%,12µM*
O=C(NN(c1ccccc1)c1ccccc1)c1ccc([N+](=O)[O-])o1,?,?,?,?,12µM*,?
N/C(Cc1ccc([N+](=O)[O-])cc1)=N\OC(=O)c1ccc2ccccc2c1,?,i,?,18µM*,23%,i
Cc1cc(=O)[nH]c2ccc([N+](=O)[O-])cc12,.,i,.,.,.,i
NN=C1c2ccccc2C(=O)C1C(=O)C(c1ccccc1)c1ccccc1 (centres undefined),12µM*,i,-1%,-4%,4%,i
CN(CC(=O)Nc1ccc(F)cc1)C(=O)COc1ccccc1Cc1ccccc1,?,?,-24%,-8%,-1%,18µM*
SMILES,MCF10A rereplic,KB-3-1 cytotox,HT1080 IDH1KD tx,HT1080-NT tox,SW480 rerep,KB-V1 cytotox
CCCc1cc(NCc2ccccn2)n2nc(C)c(-c3ccccc3)c2n1,?,?,?,-25%,3.3µM*,i
COc1ccc(CCNC(=O)CCc2c(C)nc3c(c(C)nn3-c3ccc(C)cc3)c2C)c(OC)c1,.,i,.,.,.,i
COc1ccc(NC(=O)CSc2nc(-c3ccccc3)cc(-c3cc(OC)c(OC)c(OC)c3)c2C#N)c(OC)c1,.,i,.,.,.,i
O=C1CCC[C@@H]2C[C@@]3(C[C@@H]4CCN1[C@H]24)Nc1cc([N+](=O)[O-])ccc1NC3=NCc1ccccc1,.,i,.,.,.,i
COc1ccc(NC(=O)c2c(C)oc3ccc(O)c(CN4CCN(C)CC4)c23)cc1Cl,.,i,.,.,.,i
C(=C\c1ccnc2ccccc12)/c1ccccc1,.,i,.,.,.,?
O=C(COc1cccnc1[N+](=O)[O-])N1CCc2ccccc21,-3%,i,20%,3%,1%,i
COc1ccccc1Nc1nnc(SCC2CCCCO2)s1 (centres undefined),?,16µM*,15µM*,16µM*,?,9.2µM*
O=[N+]([O-])c1ccc(N/N=C\c2ccccc2OCc2ccccc2)cc1,?,i,-4%,-20%,?,i
CNc1ccc(Br)cc(C(=O)/C=C/c2cccc(OC)c2)c1=O,18µM*,?,?,?,?,?
Cc1ccc(NC(=S)NNC(=O)CCn2cc(C)cn2)cc1,2%,i,6.3µM*,2.8µM*,9.2µM*,?
CCCN1CNc2c(c(=O)[nH]c(=S)n2CCc2cccc(C)c2C)C1,.,.,13%,10%,.,.
CCCCc1cc(=O)oc2cc(C)c(CN3CCCC3)c(O)c12,?,i,-4%,?,5%,18µM*
O=C(O)c1cccnc1Nc1ccc(Cl)cc1,10%,7.3µM*,-24%,-20%,?,12µM*
O=C1CC(=O)N(CCNc2ncc(C(F)(F)F)cc2Cl)C(=O)N1,?,i,0%,4%,-5%,i
CCOC(=O)C1=C(C)NC(=S)N(C(C)=O)C1c1ccc(Cl)cc1 (centres undefined),-3%,i,13µM*,?,-1%,i
COc1ccc(C(=O)OCc2cc(C)ccc2C)cc1S(=O)(=O)N1CCCC1,?,i,-1%,-6%,3%,5.2µM*
CCOC(=O)N(C)c1c(CC)nc2c(OCc3ccccc3C)cccn12,.,?,5%,4%,.,16µM*

# Bioassay records as filed in PubChem BioAssay.
